Data published in PubChem BioAssay AID602143 (Vanderbilt Specialized Chemistry Center, 2011).
A number with no mark means an inactive call. No stated cut-off is given here; in the data, active means remaining activity below about 50%; inactive means the rest.

Biological target: Phospholipase D2 (Homo sapiens) (UniProt O14939)
Experiment: cellular phospholipase D2 activity inhibition – cell-based, HEK293, single concentration (AID 602143);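 further: tested at 200 nM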
Conditions: HEK293 cellular PLD2 activity, percent of control; hits give low values

Phospholipase D2 (Homo sapiens), sequence (O14939 whole entry, looked up): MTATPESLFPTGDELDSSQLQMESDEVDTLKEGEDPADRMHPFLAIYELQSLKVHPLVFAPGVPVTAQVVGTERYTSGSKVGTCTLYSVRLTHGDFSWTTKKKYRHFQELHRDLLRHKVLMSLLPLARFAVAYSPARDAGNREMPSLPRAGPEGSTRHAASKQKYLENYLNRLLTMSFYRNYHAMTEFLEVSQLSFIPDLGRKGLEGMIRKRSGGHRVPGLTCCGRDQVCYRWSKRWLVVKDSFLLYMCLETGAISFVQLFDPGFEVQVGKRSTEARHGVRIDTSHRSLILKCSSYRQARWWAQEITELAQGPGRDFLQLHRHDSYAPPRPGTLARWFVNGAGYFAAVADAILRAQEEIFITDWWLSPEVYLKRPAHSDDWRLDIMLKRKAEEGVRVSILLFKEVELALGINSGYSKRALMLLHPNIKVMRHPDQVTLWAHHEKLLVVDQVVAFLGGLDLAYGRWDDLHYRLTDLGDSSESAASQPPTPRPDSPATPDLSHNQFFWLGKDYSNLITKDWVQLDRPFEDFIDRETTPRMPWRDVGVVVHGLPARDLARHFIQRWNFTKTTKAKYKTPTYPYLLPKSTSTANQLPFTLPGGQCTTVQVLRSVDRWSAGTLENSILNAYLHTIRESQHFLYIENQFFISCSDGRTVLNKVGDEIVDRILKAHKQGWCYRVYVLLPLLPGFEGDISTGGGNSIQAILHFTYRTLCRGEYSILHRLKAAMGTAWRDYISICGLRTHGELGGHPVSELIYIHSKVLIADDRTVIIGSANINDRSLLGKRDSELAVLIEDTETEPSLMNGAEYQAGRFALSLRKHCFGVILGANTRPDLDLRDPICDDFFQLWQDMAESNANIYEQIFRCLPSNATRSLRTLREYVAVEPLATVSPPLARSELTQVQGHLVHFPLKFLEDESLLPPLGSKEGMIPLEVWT
Phospholipase D2 (Homo sapiens), sequence (O14939 whole entry, looked up): as above

Row | SMILES | remaining activity [%]
1 | O=C(c1ccc2ccccc2c1)N1CCC2(CC1)C(=O)NCN2c1ccccc1 | 75.8
2 | Cc1ccc(C(=O)NCCN2CCN(c3ccccn3)CC2)cc1 | 107
3 | O=C(NCCN1CCN(c2ccncc2)CC1)c1cc2cc(F)ccc2[nH]1 | 65.5
4 | CN1CCC2(CCN(CCNC(=O)c3ccc4ccccc4c3)CC2)C1=O | 129
5 | O=C1c2ccccc2C(=O)N1CCCNCc1ccccn1 | 116
6 | COc1cc(C(=O)NCCN2CCN(c3ccncc3)CC2)ccc1N | 130
7 | O=C1c2ccccc2C(=O)N1CCCN1CCC(c2nc3ccccc3[nH]2)CC1 | 82.5
8 | O=C(NCCN1CCC(C(=O)NCc2ccc(Cl)cc2)CC1)c1ccc2ccccc2c1 | 106
9 | NC1(CN2CCC(n3c(=O)[nH]c4ccccc43)CC2)CCCC1 (tested in a mixture with another compound) | 66.9
10 | O=C(NCCN1CCN(c2ccccn2)CC1)c1ccc(F)cc1 | 101
11 | C[C@@H](CN1CCC(n2c(=O)[nH]c3ccccc32)CC1)NC(=O)CSc1ccccc1 | 86.7
12 | CS(=O)(=O)N1CC2(CCN(CCNC(=O)c3ccc4ccccc4c3)CC2)c2ccccc21 | 84.2
13 | O=C(NCCN1CCN(c2ccncc2)CC1)c1ccc(F)cc1O | 112
14 | O=C(NCCN1CCC2(CC1)CNCc1ccccc12)c1cnc2ccccc2c1 | 97.1
15 | O=C(NCCN1CCC(n2c(=O)[nH]c3ccccc32)CC1)c1cccc2cccnc12 | 74.2
